Data published in PubChem BioAssay (NCI).
Compounds without any hit were thinned out: in the full panel of roughly 83,000, 20% have a hit.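 The endpoint reported here, percent growth, reads 100 for growth as untreated, 0 for no net growth and -100 for all cells dead.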 Activity calls are given as the source filed them. The calls were made as follows: active = growth percent below 10; inactive = the rest.

The compounds below were run on A498 renal (assay: NCI-60 one-dose screen, 48 h (100 = growth as untreated, 0 = no growth, -100 = all killed)). Conditions: 10 µM unless noted.

| SMILES | growth |
| --- | --- |
| COc1ccc(-c2cc(-c3nnc(SC/C(=N\O)c4ccccc4)n3-c3ccccc3)c3ccccc3n2)cc1 | 109% (inactive) |
| Cc1cc2c(cc1C)N(C(=O)CCl)CCN2C(=O)CCl | 85% (inactive) |
| COc1cc(-c2nc3ccccc3s2)ccc1OCc1nc2n(n1)S(=O)(=O)c1ccccc1N2C | 89.9% (inactive) |
| O=C(Cn1c2ccccc2c2ccncc21)N/N=C\c1ccc2ccccc2c1 | 85.1% (inactive) |
| COc1cc2ncnc(Oc3ccc(NC(=O)Nc4ccc(CN5CCOCC5)c(C(F)(F)F)c4)c4ccccc34)c2cc1OC | -11.3% (active) |
| COc1cc(NC(C)CCCN2C(=O)c3ccccc3C2=O)c2nccc(C)c2c1OC (stereo not drawn) | 92.9% (inactive) |
| Cc1ccc2c(c1)Nc1ccc(C)cc1C2(C)C | 118% (inactive) |
| Cc1ccc(-c2cc(-c3nnc(SCC(=O)c4ccccc4)o3)c3ccccc3n2)cc1 | 77% (inactive) |
| COc1ccccc1N1CCN(CC(O)COc2c(Br)c(Br)c(Br)c3c2OC(C)(C)C3)CC1 (stereo not drawn) | 55.9% (inactive) |
| Fc1ccc(/C=N/n2c(-c3cc(Cl)cc(Cl)c3Cl)nn(CNc3ccc(Cl)nn3)c2=S)cc1 | 105% (inactive) |
| Nc1nc(Nc2ccc(OCc3cccc(F)c3)cc2)c2c(n1)[nH]c1ccc(O)cc12 | 75.9% (inactive) |
| N#CC(C#N)=C(C#N)c1c[nH]c2ccccc12 | 101% (inactive) |
| FC(F)(F)c1cn(CC2CNC2)c2ncnc(Cl)c12 | 112% (inactive) |
| Cc1cc(N2CCOCC2)nc(N(CCNc2ccnc3cc(Cl)ccc23)Cc2ccco2)n1 | 50.9% (inactive) |
| C[C@H]1C=C(C[C@@H](O)CCCCCCCCCC[C@@H](O)[C@H]2CCC(=O)O2)C(=O)O1 | 163% (inactive) |
| S=c1ssnc1-c1ccccn1 | 13% (inactive) |
| CC1(C)N=C(N)N=C(N)N1c1cccc(CCCCc2ccccc2)c1 | 61.7% (inactive) |
| O=[N+]([O-])c1cccc2cc(S(=O)(=O)O)ccc12 | 115% (inactive) |
| CCOc1cccc(Nc2nc(N)nc3[nH]c4ccc(O)cc4c23)c1 | 51% (inactive) |

| SMILES | growth |
| --- | --- |
| NN=C(c1ccc(Cl)cc1)c1ccc(Cl)cc1 | 96% (inactive) |
| O=C(N/N=C1\SCC(=O)N1c1ccccc1)c1cc(-c2cc3ccccc3o2)nn1-c1ccccc1 | 103% (inactive) |
| COc1ccc(N)c(S)c1 | 112% (inactive) |
| Nn1c(SCC(=O)Nc2cc(Cl)c(Cl)cc2Cl)nnc1-c1cc(F)c(Cl)cc1Cl | 115% (inactive) |
| COc1cc(-c2nc3sc(C)cn3c2/C=C2\C(=O)Nc3ccccc32)c(Br)c(OC)c1OC | 22.6% (inactive) |
| CC(=S)Nc1ccccc1 | 103% (inactive) |
| O=C(Nc1ccc(Cl)c(Cl)c1)Nc1ccc(Cl)c([N+](=O)[O-])c1 | -25.9% (active) |
| CCOC(=O)C(C)(CSSCC(C)(NC(=O)c1ccc2ccccc2c1)C(=O)OCC)NC(=O)c1ccc2ccccc2c1 (stereo not drawn) | 136% (inactive) |
| O=C(NC(=S)Nc1ccc(Cl)cc1)c1ccccc1 | 103% (inactive) |
| CSc1nc(N)nc2c1ncn2C | 119% (inactive) |
| O=C(O)c1cc2ccccc2cc1Nc1ccccc1 | 102% (inactive) |
| O=C1CN(CCN2CC(=O)NC(=O)C2)CC(=O)N1 | 103% (inactive) |
| c1nc(SC2=NCCN2)c2[nH]cnc2n1 | 92.8% (inactive) |
| O=C(C[n+]1cccc(Br)c1)c1ccc2c(c1)CCCC2 | 106% (inactive) |
| NS(=O)(=O)c1ccc(-n2nc(-c3ccc(Cl)cc3)ccc2=O)cc1 | 102% (inactive) |
| O=[N+]([O-])c1ccc(NS(=O)(=O)c2ccccc2)c2ccccc12 | 35.9% (inactive) |
| CCC1S/C(=N\N=C(/C)c2cccs2)N(c2ccccc2)C1=O (stereo not drawn) | 108% (inactive) |
| Cc1cc(NCCN(C(C)C)C(C)C)nc(/N=C(\N)Nc2ccc(Cl)c(C(F)(F)F)c2)n1 | -88.8% (active) |
| C=CCn1c(SCC(=O)Nc2ccc(/C(C)=N\O)cc2)nnc1-c1cc(-c2ccc(OC)cc2)nc2ccccc12 | 38.7% (inactive) |
